Pyk2 oligo antag: antagonists of human Pyk2 oligomerization; Q14289; Q293 cells, Pyk2 FERM NanoBiT luminescence; active compounds read low; z-score (the deposit names both 25 µM and 10 µM); actives 0.83% (n = 99,000); AID 1347419;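 active means Z-score of -3 or lower, scaled per plate to the spread of control and sample wells; inactive means z-score above -3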;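 further: negative z-score means lost luminescence so less FERM oligomerization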
CYP2C19 inh: blocks human cytochrome P450 2C19; P33261; CYP2C19 Supersomes, luciferin-H EGE luminescence, 30 min; inhibition, % at 5 µM; actives 21% (n = 96,000); AID 778;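 active means CYP2C19 inhibition above a set limit at 5 µM in the primary screen, cut at about 50% in these data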;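 further: plate controls were negative control wells for no effect and 2.5 mM tranylcypromine positive control for full effect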
CYP2C19 activ: activators of human cytochrome P450 2C19. AID 1025. P33261. 96,000 tested, under 10 active. activation factor at 5 µM. recombinant CYP2C19, luciferin-H EGE luminescence; active compounds read high; 0 = fully inhibited enzyme, 1 = untreated enzyme;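 active means activation factor of at least 2 at 5 µM in the primary screen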;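 further: 0 = wells with 2.5 mM tranylcypromine and 1 = vehicle-only wells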
CYP2C9 activ: activators of human CYP2C9. recombinant CYP2C9, luciferin-H conversion, luminescence; active compounds read high; factor 1 = untreated enzyme, 0 = blocked. P11712. activation factor at 5 µM. actives 1.4% (n = 96,000). AID 1024;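 active means activation factor of 2 or more for CYP2C9 at a 5 µM dose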;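 further: 0 = sulfaphenazole-blocked wells and 1 = vehicle-only wells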
Cav3 T inh: human Cav3.2 channel inhibition, primary screen; O95180; Cav3.2-expressing cells, Fluo-4 calcium fluorescence FDSS; active compounds read low; B-score at 10 µM; actives 4% (n = 100,000);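 active means single-dose well whose peak fluorescence ratio is a statistical outlier from its plate by either plate-standardised score or position-corrected B-score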
Target sequence (O95180 whole entry, looked up): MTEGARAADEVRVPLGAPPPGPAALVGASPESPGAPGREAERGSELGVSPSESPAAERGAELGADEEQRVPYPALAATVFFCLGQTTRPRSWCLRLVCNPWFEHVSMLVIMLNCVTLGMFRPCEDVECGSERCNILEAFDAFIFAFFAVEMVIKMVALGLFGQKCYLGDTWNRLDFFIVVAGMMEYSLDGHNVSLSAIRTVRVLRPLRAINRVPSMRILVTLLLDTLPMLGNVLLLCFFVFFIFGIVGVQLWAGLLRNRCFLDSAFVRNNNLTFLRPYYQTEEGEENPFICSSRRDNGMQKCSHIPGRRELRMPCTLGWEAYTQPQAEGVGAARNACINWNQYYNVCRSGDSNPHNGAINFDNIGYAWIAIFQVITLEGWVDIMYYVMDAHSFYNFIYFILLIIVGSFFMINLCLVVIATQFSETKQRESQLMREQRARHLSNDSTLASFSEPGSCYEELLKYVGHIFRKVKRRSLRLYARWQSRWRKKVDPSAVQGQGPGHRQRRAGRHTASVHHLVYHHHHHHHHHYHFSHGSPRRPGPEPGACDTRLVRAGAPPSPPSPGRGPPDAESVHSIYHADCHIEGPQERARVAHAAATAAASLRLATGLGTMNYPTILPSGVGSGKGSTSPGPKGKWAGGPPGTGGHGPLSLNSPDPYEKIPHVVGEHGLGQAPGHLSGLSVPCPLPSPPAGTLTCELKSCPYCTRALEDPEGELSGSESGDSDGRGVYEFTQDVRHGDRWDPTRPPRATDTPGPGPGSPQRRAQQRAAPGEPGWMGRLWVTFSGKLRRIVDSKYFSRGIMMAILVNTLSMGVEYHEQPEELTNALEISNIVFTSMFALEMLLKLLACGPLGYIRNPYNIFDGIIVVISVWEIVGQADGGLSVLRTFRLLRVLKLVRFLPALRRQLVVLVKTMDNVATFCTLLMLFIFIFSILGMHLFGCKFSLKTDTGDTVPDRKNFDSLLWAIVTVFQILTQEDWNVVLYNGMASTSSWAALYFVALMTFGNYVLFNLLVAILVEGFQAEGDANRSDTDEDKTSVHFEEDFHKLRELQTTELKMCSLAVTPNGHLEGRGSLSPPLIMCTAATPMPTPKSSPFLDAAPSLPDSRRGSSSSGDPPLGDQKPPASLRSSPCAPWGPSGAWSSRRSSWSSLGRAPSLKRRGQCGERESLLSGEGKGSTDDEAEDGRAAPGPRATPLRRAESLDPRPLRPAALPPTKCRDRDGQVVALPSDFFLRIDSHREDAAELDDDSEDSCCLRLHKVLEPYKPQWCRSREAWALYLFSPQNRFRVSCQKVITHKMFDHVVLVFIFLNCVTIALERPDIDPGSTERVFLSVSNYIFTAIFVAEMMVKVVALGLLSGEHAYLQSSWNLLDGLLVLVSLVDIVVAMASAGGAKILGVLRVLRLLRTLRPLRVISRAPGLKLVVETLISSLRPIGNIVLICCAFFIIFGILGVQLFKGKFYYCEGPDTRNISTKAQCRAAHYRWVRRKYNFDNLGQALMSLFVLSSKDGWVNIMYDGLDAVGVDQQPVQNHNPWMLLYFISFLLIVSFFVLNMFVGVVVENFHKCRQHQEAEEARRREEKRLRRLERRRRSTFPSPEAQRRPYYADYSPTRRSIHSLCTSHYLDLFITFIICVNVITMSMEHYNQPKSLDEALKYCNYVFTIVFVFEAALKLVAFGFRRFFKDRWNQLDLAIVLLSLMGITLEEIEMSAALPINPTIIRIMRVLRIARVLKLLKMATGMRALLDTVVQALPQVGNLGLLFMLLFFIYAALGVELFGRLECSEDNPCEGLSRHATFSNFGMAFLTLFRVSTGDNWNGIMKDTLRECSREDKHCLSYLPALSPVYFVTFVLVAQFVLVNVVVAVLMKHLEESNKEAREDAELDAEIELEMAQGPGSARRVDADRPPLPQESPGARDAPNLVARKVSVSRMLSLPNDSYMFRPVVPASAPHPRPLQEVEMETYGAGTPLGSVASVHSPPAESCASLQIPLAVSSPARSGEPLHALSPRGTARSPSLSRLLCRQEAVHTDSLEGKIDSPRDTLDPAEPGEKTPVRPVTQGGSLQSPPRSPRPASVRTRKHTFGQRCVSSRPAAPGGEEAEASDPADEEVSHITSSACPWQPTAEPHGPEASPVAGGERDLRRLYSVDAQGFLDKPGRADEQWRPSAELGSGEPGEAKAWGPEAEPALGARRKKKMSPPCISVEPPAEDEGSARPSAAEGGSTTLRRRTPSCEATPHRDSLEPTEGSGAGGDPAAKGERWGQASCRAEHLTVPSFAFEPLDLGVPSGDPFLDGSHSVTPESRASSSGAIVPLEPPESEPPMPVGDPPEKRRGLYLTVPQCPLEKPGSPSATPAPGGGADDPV
CYP2C9 inh: blocks human cytochrome P450 2C9; actives 20% (n = 96,000); P11712; CYP2C9 Supersomes, luciferin-H conversion, luminescence; inhibition, % at 5 µM;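 active means blocking of liver enzyme CYP2C9 beyond about 50% at 5 µM, limit read from the data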
* = called active by the depositor; / = no result shown. Sampled rows, rich in hits. Any-hit rate of the full collection: about 27%.

SMILES	Pyk2 oligo antag	CYP2C19 inh	CYP2C19 activ	CYP2C9 activ	Cav3 T inh	CYP2C9 inh
CCOc1ccc(NC(=O)Cn2nnc(-c3ccccc3NC(=O)c3cccs3)n2)cc1	0.15	19	0.8	0.5	-0.44	50*
CN1CCN(C(=O)c2ccccc2-c2nc(-c3ccc(Cl)cc3)no2)CC1	-0.01	27	0.7	0.4	-0.33	56*
Oc1c(N=Nc2ccccn2)ccc2ccccc12	-2	31	0.7	0.6	-0.11	43
O=C(Cc1cccs1)NCc1ccccc1	0.1	41	0.6	1	0.99	3
CCOC(=O)CC1=CC(C)(CC(=O)OCC)C(C#N)(C#N)C(N)=C1C#N (stereo unspecified)	0.72	21	0.8	0.2	0.081	79*
CC1=NN(C(=O)c2ccc(Cn3nc(C)cc3C)o2)C(O)(C(F)(F)F)C1 (stereo unspecified)	0.65	21	0.8	1	0.45	-3
CCOCCCNC(=O)c1ccc2c(c1)OCO2	0.23	-8	1.1	1.1	0.17	-12
Cc1nn2c(N3CCCC3)cc(C(C)C)nc2c1-c1ccccc1	-0.3	-8	1.1	1.1	-0.088	-14
Brc1ccc(CSc2nnc(-c3cnccn3)n2Cc2ccco2)cc1	-2.5	22	0.8	0.5	/	46
CN(c1ccc(C(=O)N2CCCCC2)cc1)S(C)(=O)=O	0.93	-13	1.1	1.2	-0.17	-16
CC(=O)NN1C(=O)/C(=C\c2ccccc2)SC1=S	0.31	42	0.6	0.9	1.1	14
CC(=O)N1CCN(S(=O)(=O)c2ccc(S(=O)(=O)NCC(C)C)cc2)CC1	1.3	-14	1.1	1.1	0.28	-9
Cc1nn(Cc2ccc(C(=O)NC(C)(C)C)o2)c(C)c1Br	0.81	50*	0.5	0.7	0.73	30
CSc1nc2nccc(-c3ccc(Oc4ccccc4)cc3)n2n1	1.1	51*	0.5	0.4	0.72	56*
N#CC1=C(N)Oc2n[nH]c(-c3ccncc3)c2C1c1ccsc1 (stereo unspecified)	0.07	46	0.5	0.1	-0.0093	89*
COc1cccc(CNc2ccc(N3CCC(C)CC3)cc2)c1OC	-0.3	/	/	/	-7.7*	/
Cc1cccc(Nc2nc(N)nc(CN3CCC(C(N)=O)CC3)n2)c1C	-0.97	-9	1.1	1.1	-0.11	-5
COC(=O)c1ccc(/C=N\NC(=O)c2ccc(C)cc2Cl)cc1	-0.21	12	0.9	0.6	-1	39
O=C(CCCOc1ccc(Cl)cc1Cl)Nc1cccnc1	0.95	72*	0.3	0.5	/	52*
COc1ccc(/C=N/NC(=O)c2cccnc2)cc1CSc1nc2ccccc2s1	-3	/	/	/	/	/
O=C(COC(=O)COc1ccccc1)Nc1ccccc1OC(F)F	-1.2	14	0.9	1.2	-0.059	-15
O=C(NNC(=O)c1ccccc1Br)c1ccc(Cl)c(Cl)c1	0.97	24	0.8	2.2*	-0.00021	-123
CCCn1c(SCC(=O)Nc2ccccc2-c2ccccc2)nnc1-c1ccoc1C	-0.22	82*	0.2	0.1	-5.9*	87*
O=C(CSc1ncn[nH]1)N1N=C2/C(=C/c3ccco3)CCCC2C1c1ccco1 (stereo unspecified)	-0.2	88*	0.1	0.1	-4.1*	94*
Cc1ccc(C(=O)O)cc1S(=O)(=O)N1CCC(C(=O)O)CC1	1	-18	1.2	1.3	0.93	-25
SMILES	Pyk2 oligo antag	CYP2C19 inh	CYP2C19 activ	CYP2C9 activ	Cav3 T inh	CYP2C9 inh
CCC(=O)Nc1ccccc1C(=O)NC1CCCCC1	-0.38	32	0.7	1.6	-1.1	-60
Cc1ccc(-c2cnc(N)n2C)cc1C	1.7	33	0.7	0.9	-0.23	11
O=C(NCc1ccccc1)N1CCN(c2ccc(F)cc2)CC1	-1	/	/	/	-4.3*	/
Cc1onc(-c2c(F)cccc2Cl)c1C(=O)Nc1nnc(C2CC2)s1	-1.8	62*	0.4	0.4	2	63*
Cc1ccc(C2=NOC(C)(c3nnc(Cc4ccccc4)o3)C2)cc1 (stereo unspecified)	/	/	/	/	0.57	/
COc1ccc(CCNC(=O)CSc2nc(-c3ccco3)cc(C(F)(F)F)n2)cc1	-0.08	58*	0.4	0.3	-0.015	69*
CCCN(CCC)c1nc2ccccc2nc1C(C#N)C(=O)OC(C)COC (stereo unspecified)	/	/	/	/	-7.7*	/
CCN(CC)C(=O)COc1ccc(-c2nnc(N3CCCCC3)c3ccccc23)cc1	-0.21	52*	0.5	0.2	-2.4	80*
CC(=O)Oc1ccc(-c2nc(-c3cccnc3)no2)cc1	-0.3	95*	0.1	0.1	-0.064	86*
CC(/C=C(\NC(=O)c1ccccc1)C(=O)N=Nc1c(O)[nH]c2ccc(C)cc12)=C\c1ccccc1	-0.41	16	0.8	0.5	/	53*
COc1ccc(N2CCN(C(=O)Cn3c(=O)[nH]c4ccsc4c3=O)CC2)cc1	-0.01	-9	1.1	1.1	0.4	-12
Cc1cn(C2CC3OCC3O2)c(=O)[nH]c1=O (stereo unspecified)	0.11	-1	1	1	0.18	3
CC(=O)Nc1ccc(C(=O)/C=C/c2ccco2)cc1	-0.63	/	/	/	/	/
CSc1nc2nccc(-c3ccc(-c4ccccc4)cc3)n2n1	-0.53	-8	1.1	1	0.026	1
COc1ccccc1N1CCN(C(c2ccccn2)c2nnnn2C2CCCCC2)CC1 (stereo unspecified)	-0.91	42	0.6	0.5	0.021	49
CCOc1cc(C(=O)OCC(=O)NCc2ccco2)cc(OCC)c1OCC	1.4	58*	0.4	0.4	0.7	57*
Cc1ccc(-c2nc(C3CCCN(S(=O)(=O)c4ccc(C)cc4)C3)no2)cc1 (stereo unspecified)	/	58*	0.4	0.4	/	57*
O=C1CCC2(C(=O)O)Sc3ccccc3N12 (stereo unspecified)	0.38	-28	1.3	1.3	0.13	-34
CN(C)CCCNC(CC(=O)Nc1cccc([N+](=O)[O-])c1)C(=O)O (stereo unspecified)	1.3	/	/	/	/	/
Cc1nc(SCc2cccc(Oc3ccccc3)c2)n[nH]1	0.06	40	0.6	0.7	-2	26
CC(=O)c1sc(NC(=O)c2ccc(Cn3cc(Br)cn3)o2)nc1C	-0.73	47	0.5	0.2	0.31	78*
COC(=O)c1ccc(OCC(O)CN(CC(C)C)CC(C)C)cc1 (stereo unspecified)	-1.1	74*	0.3	0.3	-0.33	71*
Cc1[nH]c(=O)[nH]c(=O)c1/C=N/NC(=O)[C@@H](NC(=O)OC(C)(C)C)C(C)C	0.3	-5	1.1	1	-0.011	2
Cc1cc(-n2c(C)cc(C(=O)CSc3nnc4sc5ccccc5n34)c2C)no1	-0.02	87*	0.1	0.8	0.0043	16
